Compound activity deposited in PubChem by Broad Institute.
ERp5 inh = inhibitors of ERp5-driven insulin aggregation, primary screen, biochemical, turbidity, absorbance 650 nm, single point | inhibition, % at 9.99 µM | actives 0.05% (n = 350,000) | AID 651711, 2012 | 90 min;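 active = mean replicate inhibition above about 25%, with every replicate also reaching it, limit read from the data, passing the limit was not always enough; inconclusive = only one of those two criteria met; inactive = neither criterion met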
PDI turbidity = inhibitors of human PDI, primary screen, biochemical, turbidity, single point, plate reader | PDI insulin aggregation turbidity, A650, 90 min | inhibition, % at 10 µM | actives 0.052% (n = 350,000) | AID 588391, 2011;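 active = mean inhibition across replicates of 30% or more, whatever share of single replicates reach that level; inconclusive = mean inhibition below 30% while every single replicate reaches 30%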
ERAP1 inh = human ERAP1 aminopeptidase inhibitors, primary screen, biochemical, single point, plate reader. Endoplasmic reticulum aminopeptidase 1 (Homo sapiens), Q9NZ08. recombinant ERAP1, Leu-AMC fluorescence, 60 min. inhibition, % at 10.7 µM. actives 0.15% (n = 340,000);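 active = mean replicate inhibition of at least 30%, or all replicates individually reaching that 30% level; inactive = mean below 30% and not every replicate reaching it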
HDAC3 inhib = HDAC3 deacetylase inhibitors, primary screen, biochemical, fluorescence, cell-free homogeneous | Histone deacetylase 3 (Homo sapiens), O15379 | recombinant HDAC3, fluorogenic peptide/trypsin coupled | inhibition, % at 8.3 µM | actives 0.15% (n = 320,000) | AID 2718, 2010; in the data active = inhibition above about 26%, passing the limit was not always enough; inconclusive = no clear call, values can overlap the other calls
SIRT5 inh = SIRT5 desuccinylase inhibitors, primary screen, biochemical, fluorescence imaging, single point, set 5; NAD-dependent protein deacylase sirtuin-5, mitochondrial (Homo sapiens), Q9NXA8; Purified SirT5, succinyl-peptide AMC, trypsin-coupled fluorescence; inhibition, % at 15 µM; actives 1.1% (n = 330,000); AID 652115, 2013; in the data active = inhibition above about 15%; inconclusive = no clear call, values can overlap the other calls
Target sequence (Q9NXA8 whole entry, looked up): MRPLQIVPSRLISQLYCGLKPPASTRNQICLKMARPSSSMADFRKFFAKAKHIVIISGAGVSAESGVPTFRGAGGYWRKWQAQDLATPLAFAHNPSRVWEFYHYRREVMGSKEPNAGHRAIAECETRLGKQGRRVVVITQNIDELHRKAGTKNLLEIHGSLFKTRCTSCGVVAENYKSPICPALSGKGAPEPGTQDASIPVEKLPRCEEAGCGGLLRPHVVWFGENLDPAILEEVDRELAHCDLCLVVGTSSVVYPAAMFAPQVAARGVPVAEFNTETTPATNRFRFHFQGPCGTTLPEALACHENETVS
A number is an active result; – = inactive; ? = inconclusive; · = not tested or not shown; ! = a repeat was not active. Only a selection was taken, and hits are over-represented in it overall.

SMILES	ERp5 inh	PDI turbidity	ERAP1 inh	HDAC3 inhib	SIRT5 inh
Cc1noc(C)c1CSc1nc2sc(C)c(C)c2c(=O)n1C1CCCC1	–	–	–	–	35
CO[C@H]1O[C@H](CO)[C@@H](OC(=O)Nc2cccc(F)c2)[C@H](OC(=O)Nc2ccccc2)[C@@H]1OC(=O)Nc1ccccc1	–	·	–	·	–
CC(=O)Nc1ccc(C=NNc2ccc([N+](=O)[O-])cc2S(=O)(=O)Nc2ccccc2C(=O)O)cc1	–	–	–	–	26
CO[C@H]1CN(C)C(=O)c2ccc(NC(C)=O)cc2OC[C@H](C)N(Cc2cc(F)ccc2F)C[C@H]1C	–	·	–	·	–
O=C(Nc1ccccc1F)N[C@@H]1CC[C@H](CCNS(=O)(=O)c2ccc(Cl)cc2)O[C@@H]1CO	–	·	–	·	–
Cc1ccc(S(=O)(=O)N(C)C[C@H]2OCCCC[C@H](C)Oc3ccc(NS(=O)(=O)c4ccc(Cl)cc4)cc3C(=O)N([C@@H](C)CO)C[C@H]2C)cc1	–	·	–	·	26
C[C@H](CO)N1C[C@H](C)[C@@H](CN(C)Cc2ccc(-c3ccccc3)cc2)Oc2ccc(NS(=O)(=O)c3ccccc3)cc2CC1=O	–	·	–	·	18
COCCNC(=O)C[C@@H]1CC[C@@H](NC(=O)NC2CCCCC2)[C@H](CO)O1	–	·	–	·	–
O=C(C[C@H]1C[C@H]2c3cc(NC(=O)C4CCC4)ccc3O[C@H]2[C@@H](CO)O1)NCc1ccccc1	–	·	–	·	–
CC(C)(C)OC(=O)N1CCC[C@H]1C(=O)N1CCC[C@H]1C(=O)NCc1ccc(F)cc1F	–	·	–	·	17
O=C1OC(c2ccccc2)=N/C1=C\C=C\c1ccco1	–	–	–	41.4	–
COc1ccc(CC(=O)Nc2ccc(S(=O)(=O)N3CCN(C)CC3)cc2)cc1	–	–	–	–	18
COc1ccc2c3c(n(C)c2c1)[C@H](CO)N(C(=O)c1ccc(F)cc1)CC31CN(C(=O)c2ccc(F)cc2)C1	–	·	–	·	–
C[C@@H](NC(=O)C[C@H]1CC[C@H](NC(=O)Nc2ccc3c(c2)OCO3)[C@@H](CO)O1)c1ccccc1	–	·	–	·	–
CC[n+]1c(/C=C/C=C/N(C(C)=O)c2ccccc2)sc2cc(OC)ccc21	–	·	–	45.2	–
O=C(NCc1ccncc1)C1CCN(S(=O)(=O)c2cccc(C(F)(F)F)c2)CC1	–	–	–	·	–
N#C[C@@H]1[C@@H](c2ccccc2-c2ccccc2)[C@@H](CO)N1C(=O)NC1CCCCC1	–	·	–	·	–
CSC1=NS(=O)(=O)c2c(C)nn(C)c2S1	–	–	87	–	–
O=C(CCN1CCCCC1)NCC[C@H]1CC[C@H](NC(=O)Nc2ccc(F)cc2)[C@H](CO)O1	–	·	–	·	–
O=C(O)c1ccc(-c2ccc(/C=c3/sc4nc5ccccc5n4c3=O)o2)cc1Cl	–	–	–	–	24
Cc1c(N)cc(S(=O)(=O)O)cc1NC(=O)c1cccc([N+](=O)[O-])c1	–	–	–	·	28
Cc1ccccc1S(=O)(=O)NCC[C@H]1CC[C@@H](NC(=O)Nc2cccc(Cl)c2)[C@@H](CO)O1	–	·	–	·	–
C[C@H]1CCCCO[C@@H](CN(C)Cc2ccc(C(F)(F)F)cc2)[C@@H](C)CN([C@@H](C)CO)C(=O)c2cc(NS(=O)(=O)c3ccccc3)ccc2O1	–	·	–	·	–
COc1ccc(-c2nc(C(=O)O)cs2)cc1OC	–	–	–	–	–
C[C@H](CO)N1C[C@H](C)[C@H](CN(C)Cc2ccc(Oc3ccccc3)cc2)Oc2ccc(NC(=O)CCCCCC(=O)Nc3ccccc3N)cc2CC1=O	–	·	–	·	30
SMILES	ERp5 inh	PDI turbidity	ERAP1 inh	HDAC3 inhib	SIRT5 inh
COc1ccccc1-c1cccc(-c2nc(C(=O)Nc3nccs3)cc3c2[C@H](CCO)N(C(=O)CC2CC2)C3)c1	–	·	–	·	–
C[N+]1(CC(=O)OCCCc2ccccc2)CCCC1	–	–	77	–	–
COC(=O)c1ccc(C)c(NC(=O)CSc2sc3c(O)cc(=O)[nH]c3c2C#N)c1	–	–	–	–	19.3
COC(=O)c1ccc(=O)c2nc3/c(=C/O)c(O)cc(=O)c3[nH]c12	–	·	–	–	20.1
C[C@H]1CN([C@@H](C)CO)S(=O)(=O)c2ccc(-c3ccc(C(=O)N(C)C)cc3)cc2O[C@H]1CN(C)Cc1ccccc1C(=O)O	–	·	–	·	–
CC=Cc1ccc2n(c1=O)C[C@H]1[C@H](CO)[C@@H](C(=O)NCC)[C@@H]2N1C(C)=O (mixture of isomers)	–	·	–	·	–
COc1ccc(S(=O)(=O)Nc2ccc3c(c2)CC(=O)N([C@@H](C)CO)C[C@@H](C)[C@H](CN(C)Cc2ccc(C(F)(F)F)cc2)O3)cc1	–	·	–	·	24
CC(C)(CNC(=O)c1cccc(S(=O)(=O)NCc2ccccc2)c1)N1CCOCC1	–	–	–	·	–
COc1ccc(S(=O)(=O)N(C)C[C@H]2OCCCC[C@H](C)Oc3ccc(NS(=O)(=O)c4ccc(C)cc4)cc3C(=O)N([C@H](C)CO)C[C@@H]2C)cc1	–	·	–	·	23
